PubChem BioAssay
Active and inactive are the calls of the source.

Legend:
[1] = binders of probe aFSTL3 on microarray, primary screen, stem cell growth factor project, biochemical, small-molecule microarray, fluorescence 635/667 (AID 1064); settings: higher = more signal;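 further: measures binding of the biotinylated anti-FSTL3 antibody to printed compounds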
[2] = binders from COS7 lysate, DM2A8 probe, primary screen, torsin A project, cell lysate, small-molecule microarray, fluorescence 635/667 (AID 1065); settings: higher = more signal, COS7 lysate expressing mutant human TOR1A
[3] = binders of probe aFGF2 on microarray, primary screen, stem cell growth factor project, biochemical, small-molecule microarray, fluorescence 635/667 (AID 1067); settings: higher = more signal;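 further: measures binding of biotinylated aFGF2 protein to printed compounds on slides; z-score merges feature fluorescence and signal-to-noise across triplicate slides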
[4] = binders of probe aFGF10 on microarray, primary screen, stem cell growth factor project, biochemical, small-molecule microarray, fluorescence 635/667 (AID 1071); settings: higher = more signal;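 further: score merges 667 nm spot intensity and signal to noise from triplicate slides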
[5] = molecular target: Neurogenic locus notch homolog protein 2 (Homo sapiens) (UniProt Q04721); assay: Notch2 binders on small-molecule microarrays, primary screen, biochemical, small-molecule microarray, 635 nm fluorescence, stem cell growth factors (AID 1073); settings: Notch2 binding, higher = more signal
[6] = molecular target: Pro-neuregulin-1, membrane-bound isoform (Homo sapiens) (UniProt Q02297); assay: NRG1 binders on small-molecule microarrays, primary screen, psychiatric disease protein project, biochemical, small-molecule microarray, fluorescence 635/667 (AID 1075); settings: NRG1 binding, 635 nm fluorescence, higher = more signal;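 further: score combines 667 nm spot fluorescence with signal to noise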
[7] = tested on: Neuregulin-1 EGF-like domain; assay: binders of neuregulin-1 EGF-like domain, primary screen, biochemical, small-molecule microarray, 635 nm fluorescence (AID 1081); settings: small-molecule microarray binding, higher = more signal;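 further: binding of the protein to compounds printed on small-molecule microarray slides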
[8] = FRG1 promoter luciferase signal modulators, primary screen, FRG1 inhibition for FSHD, cell-based, C2C12 myotubes, firefly/Renilla luciferase, luminescence (AID 1084); settings: higher = more signal, called active from +8 up or from −8 down
[9] = binders of probe aFST on microarray, primary screen, stem cell growth factor project, biochemical, small-molecule microarray, fluorescence 635/667 (AID 1086); settings: higher = more signal;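 further: score merges 667 nm fluorescence with signal-to-noise of each printed compound spot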
[10] = binders of probe aHhip on microarray, primary screen, stem cell growth factor project, biochemical, small-molecule microarray, fluorescence 635/667 (AID 1087); settings: higher = more signal;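 further: score merges spot fluorescence at 667nm with spot signal to noise ratio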
[11] = tested on: PRMT1 (protein arginine N-methyltransferase 1); assay: PRMT1 binders on small-molecule microarrays, primary screen, biochemical, small-molecule microarray, 635 nm fluorescence (AID 1088); settings: small-molecule microarray binding, higher = more signal;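 further: binding of Prmt1 protein to compounds spotted on small-molecule microarray slides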
[12] = yeast growth modulation, basal conditions, primary screen, YJM789 clinical isolate, OD600, 24 h (AID 1089);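 further: growth of clinical yeast isolate S. cerevisiae YJM 789 seeded 1000 cells per well; test concentration not given here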; settings: S. cerevisiae YJM789 growth, higher = more signal, called active from +8 up or from −8 down
[13] = fission yeast growth modulation, primary screen, strain 972, OD600, 24 h, no modulator (AID 1090);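 further: basal condition with compound alone and no growth modifier present; test concentration not given here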; settings: S. pombe 972 growth, higher = more signal, called active from +8 up or from −8 down
[14] = S. cerevisiae growth modulation with rapamycin, primary screen, strain BY4716, OD600, 96 h (AID 1091); settings: higher = more signal, called active from +8 up or from −8 down; further: test concentration not given here
[15] = molecular target: Torsin-1A-interacting protein 2 (Homo sapiens) (UniProt Q8NFQ8); assay: LULL1 binders on small-molecule microarray, primary screen, cell lysate, human LULL1 lysate, 635/667 nm fluorescence (AID 1092); settings: hLULL1 lysate binding, 635 nm fluorescence, higher = more signal;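 further: probe is lysate of COS7 cells overexpressing human LULL1; score merges per-feature 667 nm fluorescence with signal-to-noise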
[16] = E. coli growth modulation, two-sided OD650, primary screen, E. coli filamentation project, strain DRC41, 24 h (AID 1093); settings: OD650, 24 h, higher = more signal, called active from +8 up or from −8 down;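 further: MC1000 strain lacking acrAB efflux and sulA so SOS filamentation is blocked; test concentration not given here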
[17] = small-molecule microarray binders of probe aLefty2, primary screen, biochemical, biotinylated probe, 635/667 nm fluorescence (AID 1094); settings: higher = more signal;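 further: score merges spot fluorescence near 667 nm with spot signal-to-noise ratio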
[18] = tested on: Noggin (protein binding on small-molecule microarray); assay: Noggin binders on small-molecule microarray, primary screen, biochemical, 635/667 nm fluorescence (AID 1095); settings: 635 nm fluorescence, higher = more signal;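 further: score merges 667 nm feature fluorescence with signal to noise over triplicate slides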
[19] = molecular target: Neurogenic locus notch homolog protein 3 (Homo sapiens) (UniProt Q9UM47); assay: NOTCH3 binders on small-molecule microarray, primary screen, biochemical, 635/667 nm fluorescence (AID 1096); settings: NOTCH3 binding, 635 nm fluorescence, higher = more signal
[20] = small-molecule microarray binders of probe aEGFR, primary screen, biochemical, biotinylated probe, 635/667 nm fluorescence (AID 1097); settings: higher = more signal;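 further: probe is a biotinylated anti-EGFR antibody binding compounds printed on slides; score combines fluorescence near 667 nm and signal to noise of each spot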

Sequence of Torsin-1A-interacting protein 2 (Homo sapiens) (Q8NFQ8 whole entry, looked up): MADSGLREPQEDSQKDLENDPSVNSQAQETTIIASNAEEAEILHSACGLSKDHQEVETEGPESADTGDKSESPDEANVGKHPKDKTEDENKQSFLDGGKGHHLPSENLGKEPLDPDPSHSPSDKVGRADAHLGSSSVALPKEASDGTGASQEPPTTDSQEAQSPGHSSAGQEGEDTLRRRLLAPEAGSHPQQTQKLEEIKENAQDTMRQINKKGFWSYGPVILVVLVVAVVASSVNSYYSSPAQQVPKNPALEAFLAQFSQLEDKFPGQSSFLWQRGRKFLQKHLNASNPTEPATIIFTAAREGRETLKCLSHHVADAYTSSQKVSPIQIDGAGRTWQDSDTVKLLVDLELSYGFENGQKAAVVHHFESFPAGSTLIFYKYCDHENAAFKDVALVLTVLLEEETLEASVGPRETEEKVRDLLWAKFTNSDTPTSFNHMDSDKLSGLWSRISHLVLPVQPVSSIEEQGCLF
Sequence of Neurogenic locus notch homolog protein 2 (Homo sapiens) (Q04721 whole entry, looked up, canonical isoform): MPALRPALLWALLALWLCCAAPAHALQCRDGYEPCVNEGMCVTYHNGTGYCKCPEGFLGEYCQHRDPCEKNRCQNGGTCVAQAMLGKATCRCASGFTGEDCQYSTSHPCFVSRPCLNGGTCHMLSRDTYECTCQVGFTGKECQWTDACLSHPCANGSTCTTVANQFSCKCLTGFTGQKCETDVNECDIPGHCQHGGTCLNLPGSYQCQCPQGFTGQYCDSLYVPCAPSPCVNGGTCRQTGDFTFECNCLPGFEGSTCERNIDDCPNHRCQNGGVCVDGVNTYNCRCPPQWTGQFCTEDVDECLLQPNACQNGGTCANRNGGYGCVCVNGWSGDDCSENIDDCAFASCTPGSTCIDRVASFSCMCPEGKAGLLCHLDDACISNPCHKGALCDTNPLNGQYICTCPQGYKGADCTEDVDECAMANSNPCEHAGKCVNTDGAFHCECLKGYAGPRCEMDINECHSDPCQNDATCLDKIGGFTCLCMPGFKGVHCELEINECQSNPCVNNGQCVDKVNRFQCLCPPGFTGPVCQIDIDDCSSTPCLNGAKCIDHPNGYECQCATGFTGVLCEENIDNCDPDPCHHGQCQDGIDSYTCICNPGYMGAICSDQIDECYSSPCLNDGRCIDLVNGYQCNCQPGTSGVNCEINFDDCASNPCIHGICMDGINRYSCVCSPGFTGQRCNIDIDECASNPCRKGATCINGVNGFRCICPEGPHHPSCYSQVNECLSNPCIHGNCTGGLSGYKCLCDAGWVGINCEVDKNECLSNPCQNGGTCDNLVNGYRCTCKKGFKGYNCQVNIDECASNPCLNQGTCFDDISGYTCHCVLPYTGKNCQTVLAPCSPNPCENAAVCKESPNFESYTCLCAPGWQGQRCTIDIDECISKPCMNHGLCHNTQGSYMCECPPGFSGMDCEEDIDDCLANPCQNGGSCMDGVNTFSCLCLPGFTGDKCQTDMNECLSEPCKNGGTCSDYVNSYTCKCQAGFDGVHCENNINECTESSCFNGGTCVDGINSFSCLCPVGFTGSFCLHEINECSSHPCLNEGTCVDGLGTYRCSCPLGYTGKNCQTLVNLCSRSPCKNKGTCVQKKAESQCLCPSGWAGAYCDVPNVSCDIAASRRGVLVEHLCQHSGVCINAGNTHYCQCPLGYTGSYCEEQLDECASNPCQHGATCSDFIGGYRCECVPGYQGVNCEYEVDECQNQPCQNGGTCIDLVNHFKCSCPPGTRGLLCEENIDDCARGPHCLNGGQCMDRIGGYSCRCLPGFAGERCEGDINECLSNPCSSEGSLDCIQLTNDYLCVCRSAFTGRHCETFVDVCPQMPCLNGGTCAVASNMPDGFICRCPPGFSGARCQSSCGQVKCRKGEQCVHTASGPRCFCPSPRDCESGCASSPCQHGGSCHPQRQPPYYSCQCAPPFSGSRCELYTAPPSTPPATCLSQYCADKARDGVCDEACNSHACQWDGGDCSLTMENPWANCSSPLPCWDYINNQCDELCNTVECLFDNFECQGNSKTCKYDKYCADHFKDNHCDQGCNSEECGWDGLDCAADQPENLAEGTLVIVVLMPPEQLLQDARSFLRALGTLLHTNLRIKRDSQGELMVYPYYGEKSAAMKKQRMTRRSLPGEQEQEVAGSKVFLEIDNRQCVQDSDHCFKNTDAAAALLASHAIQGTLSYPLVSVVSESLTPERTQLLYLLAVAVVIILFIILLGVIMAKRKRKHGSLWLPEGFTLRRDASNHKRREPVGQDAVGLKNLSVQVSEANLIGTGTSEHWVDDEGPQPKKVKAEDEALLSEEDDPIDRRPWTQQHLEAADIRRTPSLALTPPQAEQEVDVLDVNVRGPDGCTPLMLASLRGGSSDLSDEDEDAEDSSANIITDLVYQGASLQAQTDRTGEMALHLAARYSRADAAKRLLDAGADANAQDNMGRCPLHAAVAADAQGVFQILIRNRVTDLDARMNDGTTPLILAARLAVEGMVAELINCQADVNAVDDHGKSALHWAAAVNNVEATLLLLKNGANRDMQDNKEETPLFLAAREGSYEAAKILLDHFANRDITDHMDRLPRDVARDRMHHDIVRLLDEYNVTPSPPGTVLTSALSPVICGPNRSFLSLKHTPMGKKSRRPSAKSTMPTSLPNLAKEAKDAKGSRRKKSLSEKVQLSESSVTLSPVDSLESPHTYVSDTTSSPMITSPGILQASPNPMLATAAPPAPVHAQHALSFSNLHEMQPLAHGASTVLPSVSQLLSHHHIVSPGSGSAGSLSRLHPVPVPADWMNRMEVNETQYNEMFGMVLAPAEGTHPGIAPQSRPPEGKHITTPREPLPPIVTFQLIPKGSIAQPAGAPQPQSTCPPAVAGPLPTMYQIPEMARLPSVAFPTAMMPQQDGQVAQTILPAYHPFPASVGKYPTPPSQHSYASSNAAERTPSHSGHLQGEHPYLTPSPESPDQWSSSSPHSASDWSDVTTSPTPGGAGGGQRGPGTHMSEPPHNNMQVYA
Sequence of Pro-neuregulin-1, membrane-bound isoform (Homo sapiens) (Q02297 whole entry, looked up, the tested form may be a part, canonical isoform): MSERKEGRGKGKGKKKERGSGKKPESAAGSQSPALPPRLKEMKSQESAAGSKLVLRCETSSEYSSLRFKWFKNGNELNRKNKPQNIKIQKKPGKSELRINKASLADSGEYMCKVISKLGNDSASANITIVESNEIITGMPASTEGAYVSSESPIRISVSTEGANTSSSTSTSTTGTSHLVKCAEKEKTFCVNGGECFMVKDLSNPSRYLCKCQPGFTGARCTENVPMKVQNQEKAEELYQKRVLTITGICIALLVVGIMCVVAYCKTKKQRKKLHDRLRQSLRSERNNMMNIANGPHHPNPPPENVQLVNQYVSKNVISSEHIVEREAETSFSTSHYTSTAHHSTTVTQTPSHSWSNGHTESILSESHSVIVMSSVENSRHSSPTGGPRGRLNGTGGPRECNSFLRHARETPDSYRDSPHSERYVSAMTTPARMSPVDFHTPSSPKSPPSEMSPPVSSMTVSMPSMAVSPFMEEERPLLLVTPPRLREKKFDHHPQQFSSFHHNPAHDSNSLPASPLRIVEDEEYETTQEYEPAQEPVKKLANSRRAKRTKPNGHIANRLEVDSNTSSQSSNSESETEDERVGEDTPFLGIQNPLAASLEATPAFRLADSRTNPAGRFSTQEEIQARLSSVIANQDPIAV

Structure (SMILES) | composite z-score [1] | composite z-score [2] | composite z-score [3] | composite z-score [4] | composite z-score [5] | composite z-score [6] | composite z-score [7] | z-score [8] | composite z-score [9] | composite z-score [10] | composite z-score [11] | z-score [12] | z-score [13] | z-score [14] | composite z-score [15] | z-score [16] | composite z-score [17] | composite z-score [18] | composite z-score [19] | composite z-score [20]
COC(=O)CC=C[C@@H](C)[C@@H](C=NO[C@@H](C)c1cn([C@H](CO)Cc2ccccc2)nn1)NS(=O)(=O)c1ccc(C)cc1 | -0.315 | 0.712 | -0.161 | 0.166 | 0.0829 | -0.0443 | 0.75 | -1.1 (inactive) | 0.279 | 0.251 | 0.526 | -2.32 (inactive) | -1.2 (inactive) | -0.88 (inactive) | 0.112 | 0.122 (inactive) | -0.247 | 0.321 | 0.381 | -0.0398
CO[C@H]1COC(=O)[C@@H](C)COC(=O)[C@H](C)NC(=O)CC=C[C@H]1C | -0.451 | 1.18 | -0.0354 | 0.222 | 0.0126 | -0.521 | 0.734 | -0.53 (inactive) | 0.101 | -0.0557 | 1.23 | 0.508 (inactive) | 0.0971 (inactive) | -0.431 (inactive) | 0.0586 | 0.414 (inactive) | -0.212 | 1.64 | 0.195 | 0.0673
CO[C@@H]1COC(=O)[C@@H](C)NC(=O)CC=C[C@@H](C)[C@H](NS(=O)(=O)c2ccc(C)cc2)COC(=O)[C@H](C)NC(=O)CC=C[C@H]1C | -0.505 | 0.441 | -0.119 | 0.189 | -0.167 | -0.523 | 0.388 | 0.0404 (inactive) | -0.0334 | 0.168 | 1.36 | -0.263 (inactive) | -0.988 (inactive) | -0.331 (inactive) | 0.537 | 1.72 (inactive) | -0.319 | 0.879 | 0.225 | -0.0793
COc1ccc(COC(=O)NN=C2C[C@@H](O)[C@@H](O)[C@@H]3[C@@H]4C(=O)N(C5CCCCC5)C(=O)[C@@H]4CC[C@H]23)cc1 | 1.21 | 0.588 | -0.0784 | -0.396 | -0.961 | -0.255 | -0.194 | 0.248 (inactive) | 0.524 | -0.409 | -0.416 | 0.494 (inactive) | 0.586 (inactive) | 0.818 (inactive) | 0.271 | -0.277 (inactive) | 0.432 | -0.752 | -1.19 | -0.242
CC(=O)OC[C@H]1O[C@H](CCON=C2[C@H]3CCn4c(=O)n(-c5ccccc5)c(=O)n4[C@H]3[C@H](O)[C@@H]3O[C@H]23)C=C[C@@H]1OC(C)=O | -0.47 | 0.141 | -0.0218 | 0.448 | 0.57 | -0.147 | 0.18 | -0.513 (inactive) | 0.476 | 0.163 | 0.156 | -0.111 (inactive) | 0.127 (inactive) | 0.49 (inactive) | 0.77 | 0.93 (inactive) | -0.25 | 1.43 | 0.587 | 0.0488
COc1ccc(O[C@H]2C=C[C@@H](c3ccccc3)O[C@@H]2COC(=O)CCC(C)=NOC(C)CN2CCCc3nc(C)c(C)cc32)cc1 (stereo not given in full) | -0.451 | -0.395 | -0.062 | 0.623 | 0.571 | 0.858 | 0.967 | -0.863 (inactive) | 0.506 | -0.199 | 1.35 | 0.194 (inactive) | -0.629 (inactive) | -0.0642 (inactive) | 1.36 | 1.43 (inactive) | -0.0345 | 0.755 | 1.01 | -0.0106
CC(C)=CCCC(C)=CCON=C1C[C@@H](O)[C@@H](O)[C@@H]2[C@@H]3C(=O)N(C(C)(C)C)C(=O)[C@@H]3CC[C@H]12 | -0.28 | -0.0211 | 0.0122 | 0.406 | 0.591 | 0.0095 | 0.744 | 0.132 (inactive) | -0.0538 | -0.0994 | 0.64 | 0.0423 (inactive) | 0.473 (inactive) | -0.656 (inactive) | 0.312 | 0.281 (inactive) | -0.138 | 0.919 | 0.539 | -0.0466
CC(=O)O[C@H]1C2=CO[C@H](C)[C@H]3[C@H]4C5=C([C@H](O)[C@H]6O[C@H]6C5=O)[C@H](OC4C)[C@@]23C(=O)[C@@H]2O[C@@H]21 (stereo not given in full) | -0.186 | 0.0382 | -0.0724 | 0.705 | 0.673 | 0.435 | 1.01 | -3.35 (inactive) | 0.163 | 0.154 | 0.593 | 0.116 (inactive) | 0.197 (inactive) | 0.0253 (inactive) | 0.946 | -0.681 (inactive) | -0.299 | 0.433 | 0.392 | -0.0047
C=CC[C@@H]1C=C[C@H](ON=C(C)CCN2CCc3nc(-c4ccccc4)c(-c4ccccc4)cc3C2)[C@@H](CO)O1 | -0.374 | 1.11 | -0.2 | 0.34 | 0.65 | 0.464 | 0.942 | 1.23 (inactive) | 0.197 | 0.0393 | 1.55 | -0.67 (inactive) | -4.53 (inactive) | -3.82 (inactive) | 1.53 | 1.42 (inactive) | -0.152 | 0.631 | 0.858 | -0.0332
CC(=O)Nc1ccc([C@@H]2N[C@H](C(=O)O)CC[C@H]2C)cc1 | -0.508 | 0.301 | -0.135 | 0.426 | 0.785 | 0.0589 | 0.151 | 0.564 (inactive) | 0.296 | -0.0618 | 0.0579 | 0.216 (inactive) | -0.228 (inactive) | 0.634 (inactive) | 0.184 | 0.622 (inactive) | -0.139 | 0.399 | 0.626 | -0.0493
